This is an account of results in PubChem BioAssay (NCI).

About 79,000 compounds went through this panel and 15% of them were active in at least one assay; those are over-represented in the sample as a whole. Values without a mark were called inactive. Activity calls are given as the source filed them. No stated cut-off is given here; in the data, active means growth inhibition above about 70%; inactive means the rest.

The nature of one assay: NCI Yeast Anticancer Drug Screen. Data for the sgs1 mgt1 strain (AID 161).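 Further: 0% = growth of cultures given vehicle only.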 As to conditions: S. cerevisiae sgs1 mgt1 strain, at 50.0 µM, stronger effect = higher value. The method in brief: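 Yeast cells carrying a defined DNA-repair defect were exposed to test compounds. Growth inhibition was measured relative to vehicle-treated controls.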
As to `Cc1cc2c(c(C(=O)NCC(=O)O)c1)Oc1c(cc(C)cc1C(=O)NCC(=O)O)S2`, the growth inhibition is -4.95%.

In the case of `O=C(Nc1ccc(Cl)cc1)Nc1nnc2nc(CC(=O)c3cccc([N+](=O)[O-])c3Cl)c(=O)[nH]n12`, the growth inhibition was 2.95%.

On to `CC(C)C(CC(=O)O)C(=O)O` (stereo not given), for which the growth inhibition was 10.2%.

`COCC(=O)c1ccc(C#N)cc1`: the growth inhibition is -7.25%.

Regarding `CCCCCCC(C)Cl` (stereo not given), the growth inhibition is 15.8%.

As to `COc1ccc(C2N3CCCCC3[C@@H]3c4[nH]c5ccccc5c4CCN23)c(OC)c1` (stereo not given in full), the growth inhibition is -26.6%.

For the compound `O=C1CCCCCCN1`, the growth inhibition was 1.5%.

For the compound `NC(Cc1ccccc1CP(=O)(O)O)C(=O)O` (stereo not given), the growth inhibition is -16.4%.

Consider `CCOC(=O)c1sc(C(=O)OCC)c(O)c1O`, for which the growth inhibition is 97.8% (active).

`CCOc1ccc(NC(=O)C(=O)CC(=O)C2=C(C)Nc3ccccc3S2)cc1`: the growth inhibition is 12.5%.

As for `S=C1CC(c2ccccc2)Sc2ccccc2N1` (stereo not given), the growth inhibition is 13.9%.

As to `CCN(CC)CCN1Cc2ccccc2C1`, the growth inhibition was -1.7%.

In the case of `CCc1ccccc1NC(=O)C1=C(C)NC(C)=C(C(=O)Nc2ccccc2CC)C1c1ccc2c(c1)OCO2`, the growth inhibition was -2.4%.

For `COC(=O)C1CCC=CC1OC(C)=O` (stereo not given), the growth inhibition is 2.6%.

On to `CCN(CC)c1ccc(Br)cc1`, for which the growth inhibition was 4.55%.

On to `COC(=O)CC1(O)C=C(C)C(=O)c2ccccc21` (stereo not given), for which the growth inhibition is -19.2%.

For `CNC(=O)Sc1ccc([N+](C)(C)C)cc1`, the growth inhibition is 19.8%.

Turning to `Cc1c2oc3c(C)ccc(C(=O)NCCN4CCN(c5ccccc5)CC4)c3nc-2c(C(=O)NCCN2CCN(c3ccccc3)CC2)c(N)c1=O`, the growth inhibition is -8.5%.

Turning to `BrCCCCCBr`, the growth inhibition is 1.5%.

`O=[N+]([O-])c1ccc2c(c1)C(O)c1ccccc1-2` (stereo not given): the growth inhibition was 12.9%.

For the compound `CC(O)C(C)C(N)C(=O)O` (stereo not given), the growth inhibition is -1.05%.

In the case of `Cc1cccc(NC(=S)N(CCC#N)C2CCCCC2)c1`, the growth inhibition was 14.8%.

Take `CNC(=O)OCc1c(COC(=O)NC)c2n(c1C)CCS2(=O)=O`: the growth inhibition is -8.15%.

On to `Cc1ccc2[nH]c(C)c(C(=O)c3ccncc3)c2c1`, for which the growth inhibition was 4.15%.

Turning to `Brc1ccc2c(c1)C1(c3cc(Br)ccc3-2)c2cc(Br)ccc2-c2ccc(Br)cc21`, the growth inhibition is -13.7%.

For `COc1ccc2c(CC(=O)O)cc(=O)oc2c1`, the growth inhibition is 15.4%.

For `O=c1cc(NCc2cccc([N+](=O)[O-])c2)[nH]c(=O)[nH]1`, the growth inhibition is 5.05%.

Consider `CCCCCCCCCCCCOC1C(COCCN2CCCCC2)OC2OC(C)(C)OC21` (stereo not given), for which the growth inhibition is 89.7% (active).

With `CN(N=O)C(=O)NC(C=O)C(O)C(O)C(O)CO` (stereo not given), the growth inhibition is 28.4%.

Regarding `Cc1ccc2c(c1)SCc1c-2[nH]c2ccccc12`, the growth inhibition is 95.3% (active).

As to `N#C/C(=C\c1cccc(Cl)c1)C(=O)c1ccccc1`, the growth inhibition was -1.35%.

`COC(=O)C1(Cc2ccc3c(c2)CCC3)Cc2ccccc2C1=O` (stereo not given): the growth inhibition was 25.1%.

As for `CC(C)C(=O)CC1(O)C(=O)Nc2ccc([N+](=O)[O-])cc21` (stereo not given), the growth inhibition was -7.75%.

Consider `CC(=O)OC1/C=C(/C)CCC2OC2(C)CC2OC(=O)C3(CC3)C12` (stereo not given), for which the growth inhibition is -2%.

Regarding `CCCCCCCCCCCC(=O)Nc1ccc(N(C)C(C)=O)cc1`, the growth inhibition was -9.1%.

On to `CN(Cc1ccc(Cl)cc1)C(=O)Nc1ccccc1Cl`, for which the growth inhibition is 43.3%.

Take `CCOc1cc(C)c2cccc(C)c2n1`: the growth inhibition is -13.6%.

On to `Cc1nc2ccccc2n1CCC(N)=O`, for which the growth inhibition was 6.1%.

As for `ClCC1=NC2C(Cl)C(Cl)C(Cl)C(Cl)C2N1` (stereo not given), the growth inhibition is 94.7% (active).

On to `CC(C)CC(NS(=O)(=O)Cc1ccccc1)C(=O)NN` (stereo not given), for which the growth inhibition is -3.85%.

The next assay can be described thus: NCI Yeast Anticancer Drug Screen. Data for the cln2 rad14 strain (AID 165).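 Further: 0% = growth equal to vehicle treated cultures.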 To be noted: S. cerevisiae cln2 rad14 strain, at 50.0 µM, stronger effect = higher value. The procedure, abridged: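 Yeast carrying cln2 and rad14 alterations (cell cycle control and DNA damage repair) were exposed to compounds. Growth inhibition was measured against vehicle-treated controls.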
`Cc1cc2c(c(C(=O)NCC(=O)O)c1)Oc1c(cc(C)cc1C(=O)NCC(=O)O)S2`: the growth inhibition was 14.8%.

Turning to `O=C(Nc1ccc(Cl)cc1)Nc1nnc2nc(CC(=O)c3cccc([N+](=O)[O-])c3Cl)c(=O)[nH]n12`, the growth inhibition was -0.4%.

Take `CC(C)C(CC(=O)O)C(=O)O` (stereo not given): the growth inhibition was -8%.

`COCC(=O)c1ccc(C#N)cc1`: the growth inhibition is -39%.

As to `CCCCCCC(C)Cl` (stereo not given), the growth inhibition is 23.7%.

`COc1ccc(C2N3CCCCC3[C@@H]3c4[nH]c5ccccc5c4CCN23)c(OC)c1` (stereo not given in full): the growth inhibition was 6.1%.

With `O=C1CCCCCCN1`, the growth inhibition is 16.6%.

Regarding `NC(Cc1ccccc1CP(=O)(O)O)C(=O)O` (stereo not given), the growth inhibition was -4.9%.

As for `CCOC(=O)c1sc(C(=O)OCC)c(O)c1O`, the growth inhibition is 58.4%.

Consider `CCOc1ccc(NC(=O)C(=O)CC(=O)C2=C(C)Nc3ccccc3S2)cc1`, for which the growth inhibition was -2.25%.

On to `S=C1CC(c2ccccc2)Sc2ccccc2N1` (stereo not given), for which the growth inhibition is 1.8%.

Regarding `CCN(CC)CCN1Cc2ccccc2C1`, the growth inhibition was -14.1%.

On to `CCc1ccccc1NC(=O)C1=C(C)NC(C)=C(C(=O)Nc2ccccc2CC)C1c1ccc2c(c1)OCO2`, for which the growth inhibition is -7.8%.

Consider `COC(=O)C1CCC=CC1OC(C)=O` (stereo not given), for which the growth inhibition was 4.45%.

`CCN(CC)c1ccc(Br)cc1`: the growth inhibition was -2.5%.

For the compound `COC(=O)CC1(O)C=C(C)C(=O)c2ccccc21` (stereo not given), the growth inhibition was -19%.

Turning to `CNC(=O)Sc1ccc([N+](C)(C)C)cc1`, the growth inhibition was -7.5%.

For the compound `Cc1c2oc3c(C)ccc(C(=O)NCCN4CCN(c5ccccc5)CC4)c3nc-2c(C(=O)NCCN2CCN(c3ccccc3)CC2)c(N)c1=O`, the growth inhibition is -11.3%.

`BrCCCCCBr`: the growth inhibition was -48.5%.

On to `O=[N+]([O-])c1ccc2c(c1)C(O)c1ccccc1-2` (stereo not given), for which the growth inhibition is 26.9%.

`CC(O)C(C)C(N)C(=O)O` (stereo not given): the growth inhibition is -0.85%.

`Cc1cccc(NC(=S)N(CCC#N)C2CCCCC2)c1`: the growth inhibition was 7%.

For the compound `CNC(=O)OCc1c(COC(=O)NC)c2n(c1C)CCS2(=O)=O`, the growth inhibition was -9.95%.

Take `Cc1ccc2[nH]c(C)c(C(=O)c3ccncc3)c2c1`: the growth inhibition is -8.35%.

Consider `Brc1ccc2c(c1)C1(c3cc(Br)ccc3-2)c2cc(Br)ccc2-c2ccc(Br)cc21`, for which the growth inhibition was 22.7%.

Turning to `COc1ccc2c(CC(=O)O)cc(=O)oc2c1`, the growth inhibition was 7.7%.

With `O=c1cc(NCc2cccc([N+](=O)[O-])c2)[nH]c(=O)[nH]1`, the growth inhibition was -12.6%.

As for `CCCCCCCCCCCCOC1C(COCCN2CCCCC2)OC2OC(C)(C)OC21` (stereo not given), the growth inhibition was 90% (active).

In the case of `CN(N=O)C(=O)NC(C=O)C(O)C(O)C(O)CO` (stereo not given), the growth inhibition was 12.2%.

Take `Cc1ccc2c(c1)SCc1c-2[nH]c2ccccc12`: the growth inhibition was 88.9% (active).

For `N#C/C(=C\c1cccc(Cl)c1)C(=O)c1ccccc1`, the growth inhibition was 13.1%.

Consider `COC(=O)C1(Cc2ccc3c(c2)CCC3)Cc2ccccc2C1=O` (stereo not given), for which the growth inhibition is 21.6%.

Turning to `CC(C)C(=O)CC1(O)C(=O)Nc2ccc([N+](=O)[O-])cc21` (stereo not given), the growth inhibition was -34.9%.

Regarding `CC(=O)OC1/C=C(/C)CCC2OC2(C)CC2OC(=O)C3(CC3)C12` (stereo not given), the growth inhibition was 10.7%.

Regarding `CCCCCCCCCCCC(=O)Nc1ccc(N(C)C(C)=O)cc1`, the growth inhibition is -1.35%.

With `CN(Cc1ccc(Cl)cc1)C(=O)Nc1ccccc1Cl`, the growth inhibition is 7.35%.

In the case of `CCOc1cc(C)c2cccc(C)c2n1`, the growth inhibition is 6.25%.

With `Cc1nc2ccccc2n1CCC(N)=O`, the growth inhibition is 12.3%.

Take `ClCC1=NC2C(Cl)C(Cl)C(Cl)C(Cl)C2N1` (stereo not given): the growth inhibition is 87.5% (active).

On to `CC(C)CC(NS(=O)(=O)Cc1ccccc1)C(=O)NN` (stereo not given), for which the growth inhibition is 11.2%.
